Experimental data from PubChem BioAssay.
Calls of active or inactive are those of the source.

molecular target: NADPH oxidase 4 (Homo sapiens) (UniProt Q9NPH5); assay: compounds shifting NOX4 Amplex Red fluorescence – cell-based, HEK293-NOX4, tetracycline-induced, NOX inhibitor project, primary screen (AID 1160); settings: HEK293-NOX4, Amplex Red H2O2 fluorescence, 45 min; higher = more signal, called active from +8 up or from −8 down
Sequence (Q9NPH5 whole entry, looked up): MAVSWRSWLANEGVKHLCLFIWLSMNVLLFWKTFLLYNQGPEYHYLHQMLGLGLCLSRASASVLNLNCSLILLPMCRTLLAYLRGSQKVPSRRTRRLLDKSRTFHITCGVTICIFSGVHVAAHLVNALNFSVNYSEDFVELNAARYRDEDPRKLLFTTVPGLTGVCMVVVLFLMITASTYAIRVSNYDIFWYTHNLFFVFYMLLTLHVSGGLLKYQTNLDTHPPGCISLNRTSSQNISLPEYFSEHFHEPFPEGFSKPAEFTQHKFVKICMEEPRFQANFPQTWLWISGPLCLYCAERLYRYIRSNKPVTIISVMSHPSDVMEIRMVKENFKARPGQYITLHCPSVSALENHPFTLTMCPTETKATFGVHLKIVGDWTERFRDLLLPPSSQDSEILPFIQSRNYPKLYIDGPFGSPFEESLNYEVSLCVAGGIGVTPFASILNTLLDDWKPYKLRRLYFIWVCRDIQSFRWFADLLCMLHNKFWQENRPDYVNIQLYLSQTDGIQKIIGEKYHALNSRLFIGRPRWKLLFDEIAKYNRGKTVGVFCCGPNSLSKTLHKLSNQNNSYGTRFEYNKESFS

Row | SMILES | z-score
1 | COC(=O)C=C(CC(O)c1cccc(Cl)c1)OC (stereo not drawn) | -0.0239 (inactive)
2 | COC(=O)[C@@]1(Cc2ccccc2)[C@H]2c3cc(C(=O)N4CCCC4)n(CC4CC4)c3C[C@H]2CN1C(=O)c1ccccc1 | -2.68 (inactive)
3 | COCCOC(=O)N1C(=O)[C@@]2(c3cc(C#CCCO)ccc31)[C@H](c1ccc(OCCO)cc1)N1[C@H](c3ccccc3)[C@H](c3ccccc3)OC(=O)[C@H]1[C@@H]2C(=O)N1CCN(c2ncccn2)CC1 | 0.925 (inactive)
4 | COC(=O)[C@@]1(Cc2ccc(F)cc2)[C@H]2c3cc(C(=O)N(C)C)n(Cc4ccc(S(C)(=O)=O)cc4)c3C[C@H]2CN1C(=O)c1ccccc1 | 0.668 (inactive)
5 | CCC(CC)C(O)C1C=CC2C(=O)N(C)C(=O)C2N1Nc1ccccc1 (stereo not drawn) | -3.49 (inactive)
6 | C=CCNC(=O)[C@@H]1[C@H]2C(=O)O[C@H](c3ccccc3)[C@H](c3ccccc3)N2[C@H](c2ccc(OCCO)cc2)[C@@]12C(=O)Nc1ccc(C#CCCO)cc12 | 0.442 (inactive)
7 | O=C(NCc1ccc(F)cc1)[C@H]1C[C@H]2C(=O)N[C@@H](Cc3ccccc3)C(=O)N2[C@H]1c1ccc(O)cc1 | 0.301 (inactive)
8 | COC(=O)[C@@]1(Cc2ccc(F)cc2)[C@H]2c3cc(C(=O)N4CCCC4)n(Cc4cc(C)n(C)n4)c3C[C@H]2CN1C(=O)c1ccccc1 | 0.368 (inactive)
9 | C=CC[C@]1(C(=O)N2CCCCC2)N=C(c2ccc(OCCCO)cc2)O[C@H]1c1ccccc1 | -0.0137 (inactive)
10 | CN1C(=O)C2C=CC(C(O)C3CCCCC3)N(Nc3ccc([N+](=O)[O-])cc3[N+](=O)[O-])C2C1=O (stereo not drawn) | 0.889 (inactive)
11 | C=C(C)C1C(=C)CN([C@H](CO)c2ccccc2)C1=O (stereo partly drawn) | 0.998 (inactive)
12 | N#Cc1ccc(NN2C(C(O)c3c(F)cccc3Cl)C=CC3C(=O)N(c4ccccc4)C(=O)C32)cc1 (stereo not drawn) | -3.86 (inactive)
13 | [N-]=[N+]=Nc1ccccc1[C@H]1OC(c2ccc(OCCCO)cc2)=N[C@@]1(Cc1ccccc1)C(=O)O | 1.5 (inactive)
14 | O=C1NCC(=O)N2[C@@H]1C[C@@H](C(=O)O)[C@H]2c1cccc(OCCO)c1 | 0.281 (inactive)
15 | COc1ccc(CCN2C(=O)[C@@]3(Cc4ccccc42)c2ccccc2C(=O)N(Cc2ccccc2C(F)(F)F)[C@H]3c2ccc(CO)cc2)cc1 | -2.08 (inactive)
16 | CN(C)C(=O)[C@]1(Cc2ccccc2CN=[N+]=[N-])N=C(c2ccc(OCCCO)cc2)O[C@@H]1c1ccccc1CN=[N+]=[N-] | -1.6 (inactive)
17 | CC(C)C[C@@H]1NC(=O)[C@H]2C[C@@H](C(=O)NCCCCCCN)[C@@H](c3ccc(O)cc3)N2C1=O | 1.05 (inactive)
18 | C=C(CCCC)/C(=C/C[C@@H](OC(C)=O)c1ccccc1OCCO)c1cnc2ccccc2c1 | -1.61 (inactive)
19 | COC(=O)[C@@]1(Cc2ccccc2)[C@H]2c3cc(C(=O)N4CCCC4)n(Cc4cccc5ccccc45)c3C[C@H]2CN1C(=O)c1ccccc1 | -0.237 (inactive)
20 | [N-]=[N+]=NCc1ccccc1[C@@H]1OC(c2ccc(OCCCO)cc2)=N[C@]1(CCS(=O)(=O)c1ccccc1)C(=O)NCc1ccccc1 | 0.0609 (inactive)
21 | O=C1C[C@]2(c3ccc([N+](=O)[O-])cc3)C(=O)N(CCN3CCOCC3)c3cc(CO)ccc3[C@H]2N1C1CCCCC1 | -0.0781 (inactive)
22 | O=C1O[C@@H](c2ccccc2)[C@@H](c2ccccc2)N2[C@@H](c3ccc(OCCO)cc3)[C@]3(C(=O)Nc4ccccc43)[C@@H](C(=O)NC[C@H](O)c3ccccc3)[C@H]12 | 0.918 (inactive)
23 | Cc1ccc(C(C)CC(O)C2C=CC3C(=O)N(c4ccccc4)C(=O)C3N2Nc2ccc([N+](=O)[O-])cc2)o1 (stereo not drawn) | -0.521 (inactive)
24 | CC(C)C[C@@H]1NC(=O)[C@@H]2C[C@H](C(=O)NCCCCCN)[C@H](c3cccc(OCCO)c3)N2C1=O | 0.74 (inactive)
25 | C=C(CCCC)C(=O)CC[C@@H](OC(=O)c1cccnc1)c1ccc(CO)o1 | -0.942 (inactive)
26 | COc1ccc(C(O)C2C=CC3C(=O)N(c4ccccc4)C(=O)C3N2Nc2ccc(C(C)C)cc2)cc1OCc1ccccc1 (stereo not drawn) | -2.55 (inactive)
27 | CC(C)[C@@H](CO)NC(=O)[C@H]1[C@@H](c2ccccc2)N(c2ccccc2)O[C@@H]1C | 0.366 (inactive)
28 | O=C1c2ccccc2[C@](Cc2ccccc2I)(C(=O)NC2CC2)[C@H](c2ccc(CO)cc2)N1C1CCCCC1 | 1.06 (inactive)
